FLuc modulator = inhibits or activates purified firefly luciferase, miR-21 counter-screen | Potency, µM (highest dose often 57.5 µM), without a hit: top-dose activity change, negative = inhibition, usual class: inhibitors | actives 6.9% (n = 360,000) | purified FLuc, Km substrates, luminescence inhibition | AID 588342 | P08659;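 further: plate controls were vehicle for no effect and reference inhibitor for full effect; nearly all actives have a fitted effect of over 55% in size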
Target sequence (P08659 whole entry, looked up): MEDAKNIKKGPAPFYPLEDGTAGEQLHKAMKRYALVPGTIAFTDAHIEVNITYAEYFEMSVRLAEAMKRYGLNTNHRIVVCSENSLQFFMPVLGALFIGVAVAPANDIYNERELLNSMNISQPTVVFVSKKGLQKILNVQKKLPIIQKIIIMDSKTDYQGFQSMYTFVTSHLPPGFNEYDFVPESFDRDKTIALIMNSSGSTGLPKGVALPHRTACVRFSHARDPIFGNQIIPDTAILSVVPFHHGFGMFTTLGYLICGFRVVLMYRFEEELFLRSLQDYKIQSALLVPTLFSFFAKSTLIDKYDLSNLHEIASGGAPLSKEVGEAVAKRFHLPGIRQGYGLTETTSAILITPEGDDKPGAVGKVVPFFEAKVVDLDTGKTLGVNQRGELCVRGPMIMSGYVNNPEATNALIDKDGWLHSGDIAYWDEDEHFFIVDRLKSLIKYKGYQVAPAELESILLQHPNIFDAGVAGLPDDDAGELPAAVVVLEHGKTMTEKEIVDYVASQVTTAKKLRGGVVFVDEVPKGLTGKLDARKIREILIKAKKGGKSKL
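Biochemical qHTS of compounds, final roughly 60 µM downward over six points, against 10 nM purified firefly luciferase using Km concentrations of substrates (10 uM D-luciferin, 10 uM ATP) in Tris acetate pH 7.5 buffer; luminescence output.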
Rab9 prom act = Rab9 promoter activation. Huh7 Rab9 promoter-luciferase reporter, luminescence, 24 h. Potency, µM (series often up to 9.22 µM), inactives show at the top dose activation, negative = inhibition, usual class: activators. actives 2.8% (n = 320,000). AID 485297; further: % of control where 0% means no effect; nearly all actives have a fitted effect of over 60% in size
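Huh7 reporter line, Rab9 promoter upstream of luciferase. Compound exposure 24 h at 37 °C in reduced-serum medium with 10% FBS. Read-out: luminescence.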
SMN2 splice up = increases expression of the SMN2 splice variant; HEK293 SMN2-luciferase splicing reporter, luminescence, 30-36 h; Potency, µM (doses to about 46.1 µM), for the others: at the top dose activity change, positive = activation, most hits filed as activators; actives 2.8% (n = 210,000); AID 1458; further: % of control where 0% means no effect; nearly all actives have a fitted effect of over 55% in size
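qHTS luciferase splicing reporter: luminescence rises when SMN2 exon 7 is included in transfected HEK293 cells. Compound exposure lasted 30-36 h at 37C, with 4.5 mM final sodium butyrate as control, followed by a ONE-Glo read.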
ELG1 genotox = induces genotoxicity in HEK293T cells with luciferase-tagged ELG1 | HEK293T ELG1-luciferase reporter, luminescence, 16 h | Potency, µM (doses to about 46 µM), inactives show at the top dose activity change, positive = activation, most hits filed as activators | actives 1.3% (n = 330,000); further: % of control where 0% means no effect; nearly all actives have a fitted effect of over 60% in size
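16 hr compound incubation (37 °C, 5% CO2) of HEK293T cells carrying luciferase-tagged ELG1; luciferase then measured by ONE-Glo luminescence after 30 min at RT.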
NPC1 prom act = activators of NPC1 promoter; actives 2.4% (n = 320,000); Huh7 NPC1 promoter luciferase reporter, 24 h; AID 485313; Potency, µM (top dose mostly 9.22 µM), for inactives: top-dose activation, hits mostly activators; further: % of control where 0% means no effect; nearly all actives have a fitted effect of over 60% in size
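Luminescence from an NPC1 promoter-driven luciferase reporter in stably transfected Huh7 cells was measured after 24 h compound treatment at 37 °C, followed by 10 min ambient incubation with luciferase detection reagent.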
Luc counter = blocks Kinase-Glo luciferase, a counter-screen artifact. Kinase-Glo luciferase, ATP luminescence, 8 min. Potency, µM (series often up to 38.3 µM), inactives show at the top dose activity change, negative = inhibition, hits mostly inhibitors. actives 0.28% (n = 200,000). AID 1379; further: on the % scale 0 is the no-effect control and ±100 the full control effect; nearly all actives have a fitted effect of over 60% in size
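Compounds were added to a substrate mix at pH 7.2 (50 mM imidazole, 10 uM ATP, within the enzyme's linear range), followed by Kinase-Glo detection reagent; luminescence was measured after 8 minutes at ambient temperature.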
Starred values were filed as active, the others as inactive; u = inconclusive; x = no result given; [ ] = another dose, or the depositor's remark. Most compounds without a hit are left out; they make up all but 7.3% or so of the library. The call rests on the fitted dose curve; in most records, active means well fitted curve in the direction sought with a large enough effect; inconclusive means small, poorly fitted or top-dose-only effect, or another doubt; inactive means no such curve, though single readings can be large; an effect the other way counts as inactive or inconclusive. Potency means the concentration at half of the fitted maximal effect.

SMILES | FLuc modulator | Rab9 prom act | SMN2 splice up | ELG1 genotox | NPC1 prom act | Luc counter
CCCNC(=O)C1CC(=O)N(c2ccc(OCc3ccc(Cl)cc3)cc2)C1 (stereo not given) | 2.1µM* | 4µM* | x | 1.8µM* | 1.4µM* | x
CSc1ccc(/C=N/NC(=O)c2ccccc2Cl)cc1 | 15µM* | u | 30% | u | 11% | 0%
Cc1ccc(-n2nnnc2SCC(=O)NCC2(N3CCCCC3)CCCCC2)c(C)c1 | x | -3% | x | -1% | 0% | x
COc1cc(NC(=O)c2ccc(Cl)cc2)c2ncccc2c1 | u | -5% | x | 1% | 6% | x
Cc1ccc(-c2n[nH]c3c2C(c2ccccc2Cl)N(c2ccc(C(=O)O)cc2)C3=O)cc1 (stereo not given) | -18% | x | 2% | x | x | x
O=C(O)CCC(=O)N1CCN(c2ccc(C(=O)c3ccc(F)cc3)cc2)CC1 | u | 1% | -14% | -1% | -1% | -1%
NS(=O)(=O)c1ccc(NC2=CC(=O)C(=O)c3ccccc32)cc1 | -8% | 3% | x | -17% | 2% | x
Oc1oc(-c2ccco2)nc1C=Nc1cccc(Cl)c1 | 15µM* | -7% | -16% | -4% | 0% | -2%
CCCSc1nsc(NC(=O)CCC)n1 | 12µM* | 1.4µM* | 5µM* | 8% | 2.8µM* | -2%
O=C(CSc1ncnc2ccccc12)Nc1ccc2c(c1)OCCO2 | 17µM* | 14% | 0% | -9% | 0% | 0%
COCCn1c(C)cc(/C=N/NC(=O)c2cccnc2)c1C | u | 28% | 19% | 12% | 17% | -1%
O=C(N/N=C/C(Br)=C/c1ccccc1)C(O)c1ccccc1 (stereo not given) | 15µM* | 28% | x | 4% | 22% | x
O=C(CSc1ncnc2sc3c(c12)CCC3)NCC1CCCO1 (stereo not given) | -1% | 18% | x | 2% | -1% | x
CCOC(=O)[C@@H]1[C@H]2COc3ccc(Br)cc3[C@H]2N2C(=O)N(c3cccc(F)c3)C(=O)[C@]12C | 8% | 0% | x | 3% | 0% | x
Cc1ccc(N2NC(=O)/C(=C/c3ccc(-c4ccc(Cl)c(C(=O)O)c4)o3)C2=O)cc1 | 11µM* | -3% | 9% | 0% | 0% | -2%
Nc1ccc(C(=O)OCc2nc3cc4ccccc4cc3[nH]2)cc1 | u | 15% | u | -6% | 1% | -1%
Nc1nc(N)c(N=O)c(OCC2CCCCC2)n1 | u | -15%[46.1 µM] | x | 18µM* | 0%[46.1 µM] | x
CC(C)c1ccc(/C=C2\CC/C(=C\C=N\N(C)C)C2=O)cc1 | 2.4µM* | u | 13µM* | 3.3µM* | u | -3%
COCCNS(=O)(=O)c1ccc2c(c1)n(C)c(=O)n2C | 7% | -1% | -11% | 3% | 0% | -1%
Cn1c(CCN2CCCCC2)nc2cc(NC(=O)Nc3ccccc3)ccc21 | -3% | -1% | x | 13% | -2% | x
N[C@H](C(=O)O)C(O)C(O)C(O)CO (stereo not given in full) | x | x | 8% | x | x | -2%
O=C(COc1ccc(Br)cc1)N1CCc2ccccc21 | 9.5µM* | 2.8µM* | x | u | u | x
O=c1c2ccccc2nc2ccc(N3CCOCC3)nn12 | 17µM* | u | u | u | u | -23%
O=C(N/N=C/c1ccccn1)c1cc(-c2ccccc2)nc2ccccc12 | 13µM* | 1% | x | u | -3% | x
CC(=O)COc1ccc2c(C)c(-c3ccccc3)c(=O)oc2c1 | 17µM* | 3.2µM* | -7% | 7% | u | -12%
SMILES | FLuc modulator | Rab9 prom act | SMN2 splice up | ELG1 genotox | NPC1 prom act | Luc counter
Cc1c(Cc2ccccc2)c(=O)oc2cc(OC(=O)c3ccccc3)ccc12 | u | -3% | -11% | 5% | -5% | 3%
O=C(CSc1ccc(Cl)cc1)N1N=CCC1c1ccccc1 (stereo not given) | -14% | 3% | x | 0% | -3% | x
O=C(CN1CCOCC1)c1c[nH]c2ccccc12 | 5% | 1% | 8% | -2% | -3% | 1%
Cc1cc(C(=O)N/N=C2\CC(=O)c3ccccc32)c(C)n1-c1ccc(F)cc1 | 8.5µM* | u | x | 11% | -24% | x
CN(C)c1ccc(/C=N/O)cc1 | -19% | 10% | 27% | 5% | 4% | -6%
Cc1cc2nc(NCCCO)n(CC(=O)c3cc(C(C)(C)C)c(O)c(C(C)(C)C)c3)c2cc1C | 0% | -2% | x | 2% | -3% | x
Cc1cccc(-c2nnc(SCC(=O)N3CCCCC3)o2)c1 | u | x | 4.5µM* | x | x | x
CN(C)c1oc(/C=C/c2ccccc2)nc1C#N | 17µM* | u | 13µM* | u | u | -5%
c1ccc(C2=NNC(=NC3CC3)SC2)cc1 | 1.3µM* | 0.11µM* | 2.5µM* | u | u | 4.5µM*
CC1Cc2ccccc2N1C(=O)CO/N=C/c1ccccc1OC(F)F (stereo not given) | -9% | 2% | -11% | -3% | -2% | 0%
COc1cc(NC(=O)c2cccs2)cc(OC)c1 | u | u | 15% | 10% | 24% | -3%
NNC(=O)c1ccc(COc2ccc3c(c2)CCC3)o1 | u | 4µM* | 16µM* | 3% | u | 0%
Cc1cc(NCc2ccccn2)n2nc(C)c(-c3ccc(Cl)cc3)c2n1 | u | -32% | x | -11% | -11% | x
CC1CCc2c(sc(NC(=O)C3=COCCO3)c2C(N)=O)C1 (stereo not given) | 0.76µM* | 1.6µM* | x | u | 2.5µM* | x
COc1ccc(N=C(NN)c2ccc3ccccc3n2)cc1 | 6.7µM* | 22% | -1% | u | 17% | -1%
Cc1nn2cc(-c3ccc(-c4ccccc4)cc3)nc2s1 | 0.54µM* | u | u | 0.82µM* | 0.63µM* | 7%
COc1cc(/C=N/NC(=O)Nc2ccccc2)ccc1OC(C)=O | 11µM* | u | u | u | 28% | -6%
CCN(CC)S(=O)(=O)c1cccc(C(=O)N/N=C(\C)c2cccs2)c1 | 11µM* | 3.2µM* | 11µM* | u | 3.5µM* | -2%
c1ccc2c(C3=NNC(=NC4CCCCC4)SC3)c[nH]c2c1 | u | 15% | 20µM* | 0% | -1% | 2%
CC(C)(C)N=C1NN=C(c2ccc(Cl)cc2)CS1 | 2.7µM* | 0.63µM* | x | u | 0.79µM* | x
CCCN1CCN(C(=O)C2CCN(c3ncnc4c3nc3n4CCCCC3)CC2)CC1 | 4% | -3% | x | 0% | -2% | x
CCN(CC(=O)Nc1c(F)cccc1F)C(=O)c1ccc2ccccc2n1 | 6% | -11% | x | 4% | -1% | x
